Compound activity deposited in PubChem BioAssay by National Center for Advancing Translational Sciences (NCATS).
HP1b chromo inh = HP1-beta chromodomain-methylated histone interaction inhibition; P83916; AlphaScreen HP1-beta / biotin-H3K9me3 peptide binding; Potency, µM (series often up to 114 µM), for the others: top-dose activity change, negative = inhibition, actives largely listed as inhibitors; actives 0.56% (n = 390,000); AID 540317; note: nearly all actives have a fitted effect of over 70% in size
Target sequence (P83916 whole entry, looked up): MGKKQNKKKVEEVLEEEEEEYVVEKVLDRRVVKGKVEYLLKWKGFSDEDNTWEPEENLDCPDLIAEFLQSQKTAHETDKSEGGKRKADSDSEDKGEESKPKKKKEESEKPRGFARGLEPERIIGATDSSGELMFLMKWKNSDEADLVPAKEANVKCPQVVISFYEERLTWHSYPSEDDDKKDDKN
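HP1-beta protein (50 nM final) preincubated 30 min at room temperature with biotinylated H3(1-18)K9me3 peptide (50 nM) in PBS pH 7.4, 0.01% Tween-20, then compound added for 30 min. AlphaScreen streptavidin donor/nickel chelate acceptor beads (10 ug/mL final), 30 min dark, luminescence read.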
G9a block = G9a (human) methyltransferase inhibition. G9a H3K9 monomethylation, AlphaScreen, 2 h. Q96KQ7. Potency, µM (highest dose often 102 µM), without a hit: at the highest dose activity, negative = inhibition, hits mostly inhibitors. actives 8.8% (n = 350,000); note: % is set by controls: 0 for no effect and ±100 for the full control effect; nearly all actives have a fitted effect of over 75% in size
Target sequence (Q96KQ7 913-1193 limits assumed): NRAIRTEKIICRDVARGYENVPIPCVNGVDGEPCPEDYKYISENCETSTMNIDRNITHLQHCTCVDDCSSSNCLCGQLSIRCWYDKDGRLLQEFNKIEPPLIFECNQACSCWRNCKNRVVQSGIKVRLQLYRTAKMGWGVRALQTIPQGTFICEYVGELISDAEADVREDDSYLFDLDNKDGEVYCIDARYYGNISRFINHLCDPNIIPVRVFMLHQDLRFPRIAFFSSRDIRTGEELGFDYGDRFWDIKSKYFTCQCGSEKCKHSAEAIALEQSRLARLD
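Quantitative HTS format: methyltransferase activity on a biotin-tagged H3K9 peptide is measured by AlphaScreen, using a rabbit anti-monomethyl-H3K9 antibody with streptavidin donor and anti-IgG acceptor beads. Final levels are 20 nM enzyme, 500 nM peptide, 20 uM SAM; 2 h RT.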
JMJD2A Tudor = inhibitors of human JMJD2A Tudor domain; AID 504339; Potency, µM (titrated, usually from 114 µM), without a hit: at the top dose activity change, negative = inhibition, usual class: inhibitors; O75164; AlphaScreen JMJD2A-Tudor / H3K4me3 peptide binding; actives 4.4% (n = 390,000); note: % is set by controls: 0 for no effect and ±100 for the full control effect; nearly all actives have a fitted effect of over 50% in size
L3MBTL1 inh = blocks human L3MBTL1; Potency, µM (top dose mostly 57.1 µM), for inactives: top-dose activity, negative = inhibition, actives largely listed as inhibitors; AlphaScreen L3MBTL1–H3K9me1 peptide binding; actives 0.66% (n = 230,000); AID 485360; Q9Y468; note: % is set by controls: 0 for no effect and ±100 for the full control effect; nearly all actives have a fitted effect of over 60% in size
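AlphaScreen proximity signal between nickel-chelate acceptor and streptavidin donor beads (final 10 ug/mL) reports binding of 50 nM L3MBTL1 to 75 nM biotin-H3 K9me1 peptide; complex incubated with compounds 30 min at room temperature; cefsulodin titration as control.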
BAZ2B block = inhibitors of human BAZ2B bromodomain; actives 4.4% (n = 360,000); Q9UIF8; Potency, µM (series often up to 114 µM), for inactives: top-dose activity change, negative = inhibition, actives largely listed as inhibitors; AlphaScreen BAZ2B-H3K14Ac peptide displacement; note: % is set by controls: 0 for no effect and ±100 for the full control effect; nearly all actives have a fitted effect of over 60% in size
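AlphaScreen displacement: compounds (up to 110uM) incubated 30 min at room temperature with a preformed 50 nM BAZ2B/50 nM biotinylated H3K14Ac peptide complex in PBS pH 7.4 with Tween-20. Donor and acceptor beads at 10 ug/mL final added, 20 min light-protected before reading.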
The depositor's hits bear a star; ? = inconclusive; / = no result shown; [ ] = dose if it differs, or a comment. Shown are actives, neighbours in structure and some others; about 11% of the full set was active somewhere. Calls come from the whole dose curve; as a rule, active = well fitted inhibition curve with a large enough effect; inconclusive = small, poorly fitted or top-dose-only effect; inactive = no such curve, though single readings can be large or run the other way. Potency is the fitted concentration of half-maximal effect.

SMILES	HP1b chromo inh	G9a block	JMJD2A Tudor	L3MBTL1 inh	BAZ2B block
Cc1cccc(CN2CCC(CNC(=O)Cn3ncc4c([nH]c5ccc(C)cc54)c3=O)CC2)c1	18%	-18%[59 µM]	-11%	/	0%[57.1 µM]
Cc1nn(CCCC(=O)NCc2ccc(F)cc2)c(=O)c2c1sc1ccccc12	29%	?	-3%	/	-8%
CC(=O)c1cccc(NC(=O)Cn2c(-c3cncs3)nc3ccccc32)c1	6%	1%[59 µM]	-19%	/	?
CC1=C(\C=C/C(C)=C/C=C\C(C)=C\C(=O)O)C(C)(C)CCC1	/	10µM*	/	/	/
O=C(C1CCCN(Cc2ccccc2C(F)(F)F)C1)N1CCCCC1 (stereo unspecified)	?	5µM*	3.5µM*	0%	50µM*
COc1cc2c(cc1OC)n(CC(=O)c1cc(C)ccc1C)c(=O)n1nc(CCn3nc(C)cc3C)nc21	5%	10%[59 µM]	-18%	/	-4%
Cc1ccc(NC(=S)NNC(=S)Nc2cccc(C(F)(F)F)c2)cc1	?	20µM*	?	/	-27%
CCN(CC)c1ccc2c(c1)CCCN2	/	1.8µM*	/	-9%	45µM*
CCOC(=O)c1cc(-c2ccccc2)n(-c2cccc(C(=O)Nc3cccc(C)c3)c2)c1C	22%	?	?	/	-27%
COc1ccc(-n2c(Cn3nc(C(F)(F)F)cc3C)n[nH]c2=S)cc1	27%	7.9µM*	?	3%	0%
COc1ccccc1-n1nnnc1SCC(=O)NC1CC1	28%	9%	-14%	13%	-1%
CCCCN1C(=O)/C(=C/C=C2/CC(C)(C)CN2C)SC1=S	?	?	?	-9%	8.9µM*
Cc1[nH]c(=S)[nH]c(=O)c1CCCO	24%	71µM*	-7%	-6%	-16%
O=C(O)c1nc2ccccc2nc1C(=O)O	-20%	?	20µM*	-1%	79µM*
CCOc1ccccc1CNC(=O)c1ccc(NC(=O)C2=CSCCO2)cc1	11%[57 µM]	15%	-9%	/	-8%
CC(C)NC(=O)c1ccc2c(c1)nc1n2CCCCC1	23%[57 µM]	-20%[59 µM]	-2%	/	3%
COc1ccccc1C(=O)NCC(=O)OCC(=O)c1ccc2c(c1)-c1ccccc1C2	16%	-5%[59 µM]	-12%	-4%	-6%
Cc1cccc(-n2c(C)cc(C(=S)N3CCOCC3)c2C)c1C	?	?	?	-10%	-24%
C/C=C/COC(=O)c1[nH]c2c(c1C)C(=O)CC(c1ccco1)C2 (stereo unspecified)	-8%	45µM*	50µM*	?	50µM*
CCOC(=O)c1csc(-c2ccc(OC)c(OC)c2)n1	34%	-3%	-4%	12%	5%
CS(=O)(=O)n1nc(OC(=O)c2cc(Br)ccc2Cl)cc1N	26%	32µM*	-19%	9%	-39%
COc1ccc(CSc2nnc(N)s2)cc1F	40%	45µM*	-24%	-4%	-26%
CCOc1ccc(S(=O)(=O)Nc2cc(Sc3ncn[nH]3)c3oc(=O)sc3c2)cc1	/	32µM*	/	-30%	?
COc1ccc(CCNC(=O)c2nc(SCc3ccc(F)cc3)ncc2Cl)cc1OC	10%	-2%[59 µM]	-19%	/	-5%
CCCOc1ccc(CNC(=S)Nc2ccccc2)cc1Cl	53%	2%	-23%	/	11%
SMILES	HP1b chromo inh	G9a block	JMJD2A Tudor	L3MBTL1 inh	BAZ2B block
O=C(CCCn1c(=O)[nH]c2cc(Cl)ccc2c1=O)NCC1CCCO1 (stereo unspecified)	8%	21%[59 µM]	-8%	28%	5%
Cn1cc(CC(=O)NCCCN2CCOCC2)c2ccccc21	19%	?	-13%	/	/
CC1CCN(CCNC(=O)c2ccc3c(=O)n(Cc4ccc(Cl)cc4)c(=S)[nH]c3c2)CC1	28%	11%	-16%	/	?
CCCCn1c(-c2csc3ccccc23)n[nH]c1=S	22%	1.4µM*	?	/	-2%
S=c1[nH]nc(-c2ccccc2)n1/N=C/c1ccc(-c2ccccc2Cl)o1	-15%	?	?	-11%	-13%
COc1cc(C(=O)NCC(=O)OCC(=O)c2ccc[nH]2)cc(OC)c1OC	46%	-1%[59 µM]	-9%	-12%	0%
Clc1ccccc1-c1ccc(CN2CCN(c3ccccc3)CC2)o1	41%	?	?	/	?
Cc1cc(NS(=O)(=O)c2ccc(NC(=O)/C=C/c3ccco3)cc2)nc(C)n1	-5%	50µM*	-16%	-17%	-17%
CCN(Cc1ccncc1)C(=O)c1ccc(C)c(S(=O)(=O)N2CCCCC2)c1	32%	/	-9%	-4%	/
Cc1ccc(NNC(=S)Nc2ccc(C(C)C)cc2)c(C)c1	22µM*	11µM*	14µM*	?	35µM*
CSCc1cccc(C(=O)OC(C)C(=O)Nc2c(C)n(C)n(-c3ccccc3)c2=O)c1 (stereo unspecified)	39%	8.9µM*	5%	28%	7%
O=C(NNc1cccc(Cl)n1)Nc1ccc(Cl)cc1	36%	?	8%	6%	6%
COC(=O)N1CCC[C@@]2(CCN(C(=O)Nc3ccccc3)C2)C1	/	1%[12.7 µM]	/	/	/
CCN1CCN(Cc2ccc(NC(=O)c3ccc(C)c(NC(=O)c4ccc5n[nH]nc5c4)c3)cc2C(F)(F)F)CC1	41%	-14%[12.7 µM]	-19%	/	-18%
COc1ccc(NC(=O)C2CCN(S(=O)(=O)c3cccc(-c4noc(C)n4)c3)CC2)cc1OC	?	-1%[59 µM]	-26%	/	-18%
Cc1ccc(C(=O)N[C@@H](C)CN2C3=NC[C@H](C(C)C)N3C[C@H]2Cc2ccc(O)cc2)cc1Br	-8%	?	79µM*	-12%	-35%
COc1ccc(CCn2c3c(c(=O)[nH]c2=O)C(NC(=O)c2ccc(C(C)(C)C)cc2)(C(F)(F)F)C(=O)N3)cc1OC (stereo unspecified)	28%	-37%[59 µM]	-6%	/	-7%
COc1ccccc1N1CCN(C/C=C/c2ccc(N(C)C)cc2)CC1	/	?	/	?	40µM*
O=C(Nc1ccc(S(=O)(=O)N2CCOCC2)cc1)c1c(F)cccc1F	8%	35µM*	-1%	/	-34%
CCc1ccccc1N(C)S(=O)(=O)c1ccc2[nH]cc(C(=O)O)c(=O)c2c1	31%	45µM*	-18%	-5%	?
COCc1nnc(NS(=O)(=O)c2ccc(OC)cc2)s1	35%	/	-8%	/	/
CCC(C)NCCOCCSc1ccc(Cl)cc1 (stereo unspecified)	?	8.9µM*	3.5µM*	7%	79µM*
COc1ccc(S(=O)(=O)N(C(=O)C(C)C)c2ccc3oc(=O)sc3c2)cc1	48%	7.9µM*	-21%	/	?
O=C1C=C(Nc2ccccc2O)c2ccccc2C1=O	-38%	45µM*	?	-24%	45µM*
COc1ccc(C(=O)N2CCN(c3nc4c(OC)cccc4s3)CC2)cc1OC	19%	10%[59 µM]	-8%	/	-8%
